Compound activity (PubChem BioAssay)
TIM10 inh – TIM10 yeast growth inhibition | 1.4% of 330,000 active | AID 463195 | S. cerevisiae TIM10 strain growth, BacTiter-Glo luminescence, 24 h | inhibition, % at 10 µM;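 active means inhibition of 40% or more at the single tested concentration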;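 further: wild-type TIM10 isogenic control strain grown at permissive 25 °C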
tim23-1 inh – inhibits growth of tim23-1 mutant yeast; S. cerevisiae tim23-1 growth, BacTiter-Glo luminescence, 24 h; inhibition, % at 20 µM; 1.3% of 330,000 active; AID 463212;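 active means growth inhibition of the mutant yeast at or above 50%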;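 further: temperature-sensitive mutant grown at 25 °C; plate controls were DMSO-treated mutant yeast for no effect and medium wells lacking yeast for full effect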
Mdm2-MdmX inh – human Mdm2/MdmX binding inhibition | AID 485346 | 3% of 330,000 active | O15151+Q00987 | SaOS-2 split-luciferase Mdm2/MdmX complementation, luminescence | inhibition, % at 8 µM;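 active means inhibition of at least 50% at 8 µM in the primary screen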
Target sequence (O15151 whole entry, looked up): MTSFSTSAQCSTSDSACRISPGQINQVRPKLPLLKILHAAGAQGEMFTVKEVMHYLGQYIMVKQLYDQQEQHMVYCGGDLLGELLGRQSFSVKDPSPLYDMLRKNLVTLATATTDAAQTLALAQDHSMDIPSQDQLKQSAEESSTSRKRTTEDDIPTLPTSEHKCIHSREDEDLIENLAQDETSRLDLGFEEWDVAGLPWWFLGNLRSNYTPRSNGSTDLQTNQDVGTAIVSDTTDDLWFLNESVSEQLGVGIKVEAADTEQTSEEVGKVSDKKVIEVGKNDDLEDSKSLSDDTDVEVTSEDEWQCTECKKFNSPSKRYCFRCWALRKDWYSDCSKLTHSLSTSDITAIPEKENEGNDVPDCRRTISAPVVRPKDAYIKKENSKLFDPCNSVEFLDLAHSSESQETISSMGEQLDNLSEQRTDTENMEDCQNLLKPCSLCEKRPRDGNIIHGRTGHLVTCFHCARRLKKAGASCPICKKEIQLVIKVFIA
Target sequence (Q00987 whole entry, looked up): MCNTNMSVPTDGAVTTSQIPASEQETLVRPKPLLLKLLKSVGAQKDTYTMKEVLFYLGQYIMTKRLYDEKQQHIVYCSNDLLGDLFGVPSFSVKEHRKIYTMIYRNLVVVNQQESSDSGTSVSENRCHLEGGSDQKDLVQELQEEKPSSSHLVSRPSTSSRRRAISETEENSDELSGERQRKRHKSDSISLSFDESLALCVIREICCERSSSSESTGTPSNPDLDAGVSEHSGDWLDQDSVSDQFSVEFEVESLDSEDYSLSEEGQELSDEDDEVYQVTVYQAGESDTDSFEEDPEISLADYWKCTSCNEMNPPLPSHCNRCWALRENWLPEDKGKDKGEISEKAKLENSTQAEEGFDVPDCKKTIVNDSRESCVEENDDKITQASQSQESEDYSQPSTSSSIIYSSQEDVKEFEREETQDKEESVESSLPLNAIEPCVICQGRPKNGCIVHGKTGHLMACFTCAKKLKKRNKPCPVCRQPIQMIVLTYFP
tim10-1 inh – growth inhibitors of tim10-1 mutant yeast; S. cerevisiae tim10-1 ts strain growth, BacTiter-Glo, 24 h; AID 463190; inhibition, % at 20 µM; 2.2% of 330,000 active;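 active means inhibition of at least 40%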;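 further: mutant grown at 25 °C; 0% = DMSO wells with yeast and 100% = wells holding no yeast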
MPTP block – inhibitors of mitochondrial permeability transition pore. isolated mouse mitochondria, Ca2+ swelling absorbance, 30 min. 1.4% of 360,000 active. inhibition, % at 10 µM. AID 602449;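 active means inhibition of 50% or more, scaled per plate between neutral and stimulator controls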;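 further: 0% = DMSO wells given calcium and 100% = 1 mM EGTA wells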
Rh123 counter – membrane potential counter-screen of mitochondrial pore inhibitors | isolated mitochondria, Rhodamine 123 fluorescence | inhibition, % at 10 µM | shares compounds with MPTP block | 78% of 5,000 active; in the data active means inhibition above about 22%;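 further: 0% = DMSO vehicle and 100% = positive control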
MPTP swell DR – dose response confirmation of mitochondrial permeability transition pore inhibitors; 58% of 780 active; shares compounds with MPTP block; AID 651561; isolated mitochondria swelling, absorbance; IC50, µM; in the data active means IC50 below about 20 µM
MPTP cs DR – counter-screen for mitochondrial permeability transition pore inhibitors, dose response. shares compounds with MPTP block. isolated mitochondria counterscreen, fluorescence read-out. IC50, µM. 49% of 780 active. AID 651564; in the data active means IC50 below about 80 µM
Active calls of the source: *; · = no result shown. Rows were chosen to be rich in hits. Some 6.3% of all compounds tested hit in one or more screens of this group.

SMILES	TIM10 inh	tim23-1 inh	Mdm2-MdmX inh	tim10-1 inh	MPTP block	Rh123 counter	others
Cc1cc2nc(-c3ccccc3)c(Cc3ccsc3)n2c(C)c1Br	·	·	·	·	3.6	·
Cc1c(COc2ccc3ccccc3c2)nnn1CC(=O)NS(=O)(=O)c1ccccc1C(F)(F)F	·	·	·	·	0.2	·
CCOC(=O)C1=CCN(S(=O)(=O)c2cccc(Cl)c2)C1c1ccc(F)cc1 (configuration not stated)	·	·	·	·	0.1	·
CC(=O)NCCNc1nc2cc(-c3ccccc3C)sc2c(=O)n1C	·	·	·	·	0.4	·
CC(=O)c1cccc(NS(=O)(=O)c2ccc(-c3cnc(C4CC4)o3)cc2)c1	-10.7	27.3	48.1	31.5	93.8*	94.0*
O=[N+]([O-])c1cc(F)cc(F)c1Nc1ccc(F)cc1	·	·	·	·	0.5	·
CCOC(=O)c1c(NC(=O)C2CCCCC2)sc2c1CCN(C(C)C)C2	0.2	-1.9	4.9	6.7	21.3	·
Cc1ccc2nc(C)c(CN3CCN(c4ccc([N+](=O)[O-])cc4Cl)CC3)n2c1	30.2	24.0	23.8	-0.8	87.9*	101.8*
O=c1c2ccccc2c(-c2n[nH]c(=S)o2)nn1Cc1ccccc1	14.1	2.1	27.1	9.1	-2.0	·
CN(Cc1cc(Cl)cc(Cl)c1O)Cc1c(O)ccc2ccccc12	·	·	·	·	89.3*	84.9*
OCCCn1c(-c2ccccc2)csc1=Nc1ccccc1	-6.4	41.9	7.0	3.0	-2.0	·
N#C/C(=C(/O)c1cccc(F)c1)c1nc2ccccc2s1	7.3	-1.1	0.5	0.2	86.9*	85.9*
COc1ccc(NC(=O)Nc2nnc([C@@H]3C[C@H](O)[C@@H](CO)O3)s2)cc1	·	·	·	·	-3.6	·
COC(=O)c1ccc(CSc2ccccc2NC(=S)Nc2cccc(C(F)(F)F)c2)o1	·	·	·	·	86.3*	90.2*
O=C1NC(=S)S/C1=C\c1cc2ccccc2nc1N1CCCCC1	36.4	38.4	44.7	5.6	72.7*	66.8*
COC(=O)C1(CC2CC(c3cccc(Br)c3)=NO2)CCN(C(=O)OC(C)(C)C)CC1 (configuration not stated)	17.6	32.0	6.3	30.2	53.7*	57.2*
O=C(CSCc1ccc(Cl)cc1)Nc1cc([N+](=O)[O-])ccc1O	-9.0	-3.9	4.8	-11.2	98.9*	87.6*
Cc1ccc(C2C(C#N)=C(N)SC(N)=C2C#N)cc1	·	·	·	·	54.5*	67.4*
O=C(COC(=O)c1cnc(Cl)c(Cl)c1)NC1CCCC1	·	·	·	·	-0.2	·
CC(C)Nc1nc2nonc2nc1Nc1ccccc1	-5.3	5.1	21.5	-10.4	91.3*	80.6*
CCOC(=O)c1sc(-c2cccc(C(F)(F)F)c2)nc1O	1.6	13.8	10.6	3.4	2.6	·
O=[N+]([O-])c1cccc(S(=O)(=O)Nc2nc3ccccc3nc2Nc2cccc(S(=O)(=O)N3CCCCC3)c2)c1	·	·	·	·	59.5*	30.2*
O=c1oc(-c2ccc(Cl)cc2[N+](=O)[O-])nc2ccccc12	·	·	·	·	-0.7	·
Cc1ccc(Nc2nc3ccccc3s2)cc1	27.9	18.2	-268.4	20.2	1.6	·
O=C(N/N=C/c1ccc(OCc2ccccc2)cc1)c1ccco1	-2.5	20.9	6.3	-7.3	2.1	·
SMILES	TIM10 inh	tim23-1 inh	Mdm2-MdmX inh	tim10-1 inh	MPTP block	Rh123 counter	others
O=C(/C=C/[C@H]1O[C@@H](n2ccc(=O)[nH]c2=O)[C@H](O)[C@@H]1O)NCc1ccco1	·	·	·	·	-0.6	·
CCOC(=O)c1c(NC(=O)CSc2nc3cccnc3n2C)sc(C(C)=O)c1C	13.7	-9.9	24.1	21.7	91.5*	3.5	MPTP swell DR=3.69*;MPTP cs DR=3.54*
COc1cc2nc(N(CCCN(C)C)C(=O)c3ccc(C(=O)c4ccccc4)cc3)sc2cc1OC	21.4	11.3	40.6	26.7	33.0	·
Cc1ccc(-c2csc3nc(-c4ccncc4)[nH]c(=O)c23)cc1	-20.6	-32.9	17.7	-2.2	98.1*	18.6	MPTP swell DR=3.04*;MPTP cs DR=<2.5*
O=C(Nc1ccc(Cl)cc1)c1cnc(-c2ccccc2)nc1-c1ccccc1	-2.1	-4.5	7.6	18.4	72.6*	36.2*
Cc1ccc(S(=O)(=O)NC(C)(C)CSc2nnc(Nc3ccccc3)s2)cc1	10.2	21.1	35.9	28.3	64.7*	66.0*
Cc1ccccc1C(=O)NCCN1CCC(n2c(=O)[nH]c3ccccc32)CC1	·	·	·	·	1.1	·
O=C1NC[C@@H](c2ccccc2)OC(=O)[C@H](Cc2ccc(F)cc2)C/C=C\C[C@H]1CC(=O)N(CCO)Cc1ccccc1	-2.3	0.9	31.4	-4.0	-1.3	·
Cc1ccc(SCC(=O)Nc2cc([N+](=O)[O-])ccc2O)cc1	13.8	2.5	2.4	3.6	102.2*	98.9*
Cc1ccc(C)c(NC(=O)CSc2nc3nc(-c4cccs4)cc(C(F)(F)F)c3c(=O)[nH]2)c1	9.7	-4.6	45.1	6.4	76.9*	61.0*
O=C1NC[C@@H](CCCCN2CCN(CCc3ccc(O)cc3)C(=O)C2=O)N(CCC2CCCCC2)C1=O	·	·	·	·	-2.4	·
OC[C@@H]1CN(Cc2cccc(C(F)(F)F)c2)C[C@H](n2cnc3c(NCc4ccncc4)ncnc32)O1	·	·	·	·	0.1	·
S=C(NCc1ccccc1)N1CCN(Cc2ccc3c(c2)OCO3)CC1	16.7	-21.2	-26.3	6.9	-5.6	·
O=C(NCc1ccc(Cl)cc1)c1n[nH]c([N+](=O)[O-])c1Cl	-7.1	0.1	-13.3	4.2	76.0*	90.7*
COc1ccc(CCNC(=O)Cc2ccc(OCc3ccccc3)c(OC)c2[N+](=O)[O-])cc1OCc1ccccc1	6.1	18.6	36.6	12.4	75.6*	54.9*
CC1(C(=O)Nc2cccc(C#N)c2)CCN1C(=O)Cc1ccc(-c2ccccc2)cc1 (configuration not stated)	·	·	·	·	92.5*	85.5*
Cc1cccc2sc(NC(=O)CSc3nc4ccccc4o3)nc12	-31.2	-13.6	16.0	7.8	70.2*	15.1	MPTP swell DR=>100;MPTP cs DR=6.13*
Cc1ccc(Cn2cc(CN(C)C3CN(Cc4cn(Cc5ccc(C)cc5)nn4)S(=O)(=O)C3)nn2)cc1 (configuration not stated)	·	·	·	·	0.3	·
CC(=O)c1ccc(NC(=S)N2CCC(Cc3ccccc3)CC2)cc1	14.5	33.1	19.1	14.1	61.4*	43.5*
COCCCn1cc(CN2CC(N3CCN(C4CCN(C)CC4)CC3)CS2(=O)=O)nn1 (configuration not stated)	·	·	·	·	-1.4	·
CC1(C(=O)NCc2ccco2)Cc2c(-c3ccccc3)ccnc2O1 (configuration not stated)	·	·	·	·	1.2	·
Cc1ccc(C2C=CC(C#N)=CN2Cc2ccccc2)cc1 (configuration not stated)	·	·	·	·	2.0	·
CC(C)(C)OC(=O)NCCc1nc(NC(=O)OCc2ccccc2)sc1C(=O)O	·	·	·	·	1.1	·
